According to PubChem BioAssay (Tox21):
Inconclusive results are not listed. Active and inactive are the calls of the source. Unless noted, calls come from the whole dose curve.

Key:
[1] = Nuclear factor erythroid 2-related factor 2/antioxidant responsive element (Nrf2/ARE) small molecule agonists: qHTS cell viability counter screen in human keratinocytes (AID 1919968; active = well fitted curve in the direction sought with a large enough effect in the repeat runs; an effect the other way counts as inactive or inconclusive; note: nearly all actives have a fitted effect of over 55% in size)
Outline: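 Measured as CellTiter-Fluor fluorescence, this readout tracks cytotoxicity in the same wells as the ARE-luciferase screen. HaCaT reporter cells (1,500/well) received compounds after a 5 h pre-incubation and were exposed for 23 h.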

[2] = Nuclear factor erythroid 2-related factor 2/antioxidant responsive element (Nrf2/ARE) small molecule agonists: luciferase reporter gene qHTS assay in human keratinocytes (AID 1919969); note: nearly all actives have a fitted effect of over 35% in size
[3] = biological target: Gonadotropin-releasing hormone receptor (Homo sapiens) (UniProt P30968); assay: Human gonadotropin-releasing hormone receptor (GnRHR) small molecule agonists, calcium flux assay in GnRHR-HEK293 cells (AID 1920063); note: nearly all actives have a fitted effect of over 35% in size
Outline: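 Fluorescence kinetics (480 nm excitation, 540 nm emission; 3 min, 1 s steps) report calcium mobilisation in human GnRHR-HEK293 cells in agonist mode. Dye incubation: 1 h, 37 C.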

[4] = biological target: KiSS-1 receptor (Homo sapiens) (UniProt Q969F8); assay: Human kisspeptin (KISS1R) small molecule agonists, calcium flux assay in KISS1R-HEK293 cells (AID 1920064; active = well fitted curve in the direction sought with a large enough effect in the repeat runs; an effect the other way counts as inactive or inconclusive)
Outline: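 Measures KISS1R agonism through calcium-sensitive dye fluorescence in stably transfected HEK293 cells, read for 3 min after pin-tool compound delivery; 15-point titrations in triplicate.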

[5] = G protein-coupled receptor (GPCR) small molecule agonists, calcium flux assay: HEK293 wild type cell line counter screen (AID 1920065)
Outline: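 Readout: fluorescence at 480 nm excitation/540 nm emission, sampled at 1 s intervals for 3 min. Cells had been cultured 18 h, then dye-loaded 1 h at 37 C before compound or ATP addition.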

[6] = p53 small molecule agonists, cell-based qHTS assay with human liver microsomes (AID 1963577);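 note: p53 response element beta-lactamase reporter cells with liver microsomes plus NADPH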
Outline: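 Metabolically competent format: test substances, human liver microsomes and NADPH (both 0.5 mg/mL final) incubated with p53RE-bla cells 16 h at 37 C. Beta-lactamase reporter signal then quantified by fluorescence.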

[7] = p53 small molecule agonists, cell-based qHTS assay with rat liver microsomes (AID 1963578)
Outline: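 Each plate received p53RE-bla cells, then compound, then rat liver microsomes and NADPH (both 0.5 mg/mL final). Plates were held 16 h at 37 C, and beta-lactamase activity was detected with LiveBLAzer over 2 h.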

[8] = p53 small molecule agonists, cell-based qHTS assay with human liver microsomes: qHTS cell viability counter screen (AID 1963579); note: nearly all actives have a fitted effect of over 45% in size
Outline: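 Tox21 library compounds, delivered from DMSO stocks, were tested on p53RE-bla cells together with 0.5 mg/mL human liver microsomes and 0.5 mg/mL NADPH (final) over 16 h at 37 C; CellTiter-Glo luminescence served as the cytotoxicity measure.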

[9] = p53 small molecule agonists, cell-based qHTS assay with rat liver microsomes: qHTS cell viability counter screen (AID 1963580); note: nearly all actives have a fitted effect of over 45% in size
Outline: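 p53RE-bla HCT-116 cells (4,000/well) rested 5 h at 37 C, then given Tox21 compounds in DMSO with rat liver microsomes (0.5 mg/mL final) plus NADPH (0.5 mg/mL final) for 16 h at 37 C. Viability read by CellTiter-Glo luminescence after 30 min at room temperature.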

[10] = p53 small molecule agonists, cell-based qHTS assay: qHTS cell viability counter screen (AID 1963581); note: nearly all actives have a fitted effect of over 45% in size
Outline: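 In the same plates used for the p53 bla reporter, HCT-116 cells given compounds for 16 h at 37 C received CellTiter-Glo; luminescence was recorded 30 min later at room temperature.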

[11] = p53 small molecule agonists, cell-based qHTS assay (AID 1963582; active = well fitted activation curve with a large enough effect in the signal ratio in the repeat runs, not every such curve was filed as active; the % refers to the signal ratio)
Outline: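 Compounds are pin-transferred in DMSO onto p53RE-bla cells and incubated 16 h at 37 C. The B/G FRET beta-lactamase substrate is then applied for 2 h at RT and fluorescence recorded.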

[12] = biological target: 5-hydroxytryptamine receptor 2A (Homo sapiens) (UniProt P28223); assay: 5-hydroxytryptamine receptor 2A (HTR2A) small molecule antagonists, cell-based qHTS assay (AID 1963586); note: nearly all actives have a fitted effect of over 45% in size
Outline: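 Antagonist-mode intracellular calcium assay: DOI (4 nM) added after 5 min compound pre-incubation at room temperature to dye-loaded HTR2A-CHO cells. Fluorescence followed for 3 min, sampled every second.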

[13] = biological target: 5-hydroxytryptamine receptor 2A (Homo sapiens) (UniProt P28223); assay: 5-hydroxytryptamine receptor 2A (HTR2A) small molecule agonists, cell-based qHTS assay (AID 1963587); note: nearly all actives have a fitted effect of over 30% in size
Outline: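 HTR2A-CHO cells, plated 18 h at 37 C/5% CO2, dye-loaded 1 h at 37 C; compounds in DMSO added by pin tool (agonist mode). Intracellular calcium flux read as kinetic fluorescence on FDSS over 2 min at 1 s intervals.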

[14] = biological target: Muscarinic acetylcholine receptor M1 (Homo sapiens) (UniProt P11229); assay: Cholinergic receptor muscarinic 1 (CHRM1) small molecule antagonists, cell-based qHTS assay (AID 1963588); note: nearly all actives have a fitted effect of over 40% in size
Outline: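 CHRM1-CHO calcium-flux assay, antagonist mode. Cells were seeded 18 h, dye-loaded 1 h at 37 C and given compound for 5 min at RT, then acetylcholine was added at 50nM. FDSS fluorescence was read 3 min; 15 concentrations, three runs.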

[15] = biological target: Muscarinic acetylcholine receptor M1 (Homo sapiens) (UniProt P11229); assay: Cholinergic receptor muscarinic 1 (CHRM1) small molecule agonists, cell-based qHTS assay (AID 1963589); note: nearly all actives have a fitted effect of over 35% in size
Outline: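 Each compound was tested at 15 concentrations across three independent runs on dye-loaded CHO cells stably expressing human CHRM1, reading intracellular calcium fluorescence kinetically at 1 sec intervals.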

[16] = cAMP Responsive Elements (CRE) small molecule antagonists, cell-based qHTS assay (AID 1963591; active = well fitted inhibition curve with a large enough effect in the signal ratio in the repeat runs, not every such curve was filed as active; the % refers to the signal ratio)
Outline: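 Inhibition of NKH477-driven (0.25 uM final) CRE-beta-lactamase signal in HEK293T cells, 3 h compound exposure at 37 °C, detected by FRET substrate fluorescence.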

[17] = biological target: Beta-2 adrenergic receptor (Homo sapiens) (UniProt P07550); assay: Adrenergic beta2 receptor (ADRB2) small molecule antagonists, cell-based qHTS assay (AID 1963592); note: series mostly up to about 92 µM; nearly all actives have a fitted effect of over 50% in size
Outline: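 Cells (CHO, stable ADRB2 overexpression) incubated 18-20hr at 37C; compounds added from DMSO; agonist mix (1nM isoproterenol, 100uM IBMX, 25uM Ro-20-1724) added; 0.5hr RT; d2-cAMP and anti-cAMP-cryptate added; 1hr RT; 665/615 nm read.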

[18] = biological target: D(2) dopamine receptor (Homo sapiens) (UniProt P14416); assay: Dopamine D2 receptor (DRD2) small molecule antagonists, cell-based qHTS assay (AID 1963595; active = well fitted inhibition curve with a large enough effect in the signal ratio in the repeat runs, with a control signal flat; the % refers to the signal ratio)
Outline: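 HEK293 cells stably expressing DRD2 were preincubated with 0.1 mM Ro20-1724, then with compound for 10 min at room temperature. Cells were stimulated with 200 nM NKH477 plus 12 nM quinpirole for 30 min, and cAMP was read by HTRF.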

[19] = cAMP Responsive Elements (CRE) small molecule agonists, cell-based qHTS assay (AID 1963590)
Outline: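 Cell line: CRE-bla HEK 293T; medium DMEM/10% dialyzed FBS/0.1 mM NEAA/1 mM pyruvate/25 mM HEPES; 3 h compound exposure; beta-lactamase FRET readout after 2 h substrate loading at RT.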

[20] = biological target: D(2) dopamine receptor (Homo sapiens) (UniProt P14416); assay: Dopamine D2 receptor (DRD2) small molecule agonists, cell-based qHTS assay (AID 1963594); note: nearly all actives have a fitted effect of over 35% in size
Outline: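 HEK293 cells stably expressing DRD2 were cultured 24 h at 37 C, then given Ro20-1724 (0.1 mM final) and compounds for 10 min at room temperature. NKH477 (200nM) was then added for 30 min. cAMP was read by HTRF.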

Measured: Potency

KiSS-1 receptor (Homo sapiens), sequence (Q969F8 whole entry, looked up): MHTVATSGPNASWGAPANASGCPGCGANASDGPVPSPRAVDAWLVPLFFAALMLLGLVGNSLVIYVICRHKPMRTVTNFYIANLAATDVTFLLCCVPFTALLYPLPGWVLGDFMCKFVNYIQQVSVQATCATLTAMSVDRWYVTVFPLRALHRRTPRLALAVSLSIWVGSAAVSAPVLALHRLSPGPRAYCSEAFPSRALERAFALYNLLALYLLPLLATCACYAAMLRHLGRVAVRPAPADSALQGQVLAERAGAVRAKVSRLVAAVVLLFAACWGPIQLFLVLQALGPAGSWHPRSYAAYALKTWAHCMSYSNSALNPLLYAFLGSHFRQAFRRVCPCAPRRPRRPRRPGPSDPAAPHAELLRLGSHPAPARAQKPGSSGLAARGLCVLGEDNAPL
Muscarinic acetylcholine receptor M1 (Homo sapiens), sequence (P11229 whole entry, looked up): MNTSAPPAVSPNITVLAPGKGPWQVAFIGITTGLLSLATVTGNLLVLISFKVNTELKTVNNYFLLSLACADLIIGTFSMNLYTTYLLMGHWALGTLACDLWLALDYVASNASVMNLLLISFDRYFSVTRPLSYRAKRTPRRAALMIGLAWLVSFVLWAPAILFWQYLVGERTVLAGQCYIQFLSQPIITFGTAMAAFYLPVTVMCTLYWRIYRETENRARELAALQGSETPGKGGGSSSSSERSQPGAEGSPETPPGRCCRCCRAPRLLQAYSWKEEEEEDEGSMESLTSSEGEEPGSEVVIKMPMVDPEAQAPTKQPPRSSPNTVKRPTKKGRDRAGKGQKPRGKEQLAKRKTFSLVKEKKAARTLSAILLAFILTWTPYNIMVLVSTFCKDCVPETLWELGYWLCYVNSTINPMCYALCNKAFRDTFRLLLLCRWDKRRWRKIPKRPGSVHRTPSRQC
Beta-2 adrenergic receptor (Homo sapiens), sequence (P07550 whole entry, looked up): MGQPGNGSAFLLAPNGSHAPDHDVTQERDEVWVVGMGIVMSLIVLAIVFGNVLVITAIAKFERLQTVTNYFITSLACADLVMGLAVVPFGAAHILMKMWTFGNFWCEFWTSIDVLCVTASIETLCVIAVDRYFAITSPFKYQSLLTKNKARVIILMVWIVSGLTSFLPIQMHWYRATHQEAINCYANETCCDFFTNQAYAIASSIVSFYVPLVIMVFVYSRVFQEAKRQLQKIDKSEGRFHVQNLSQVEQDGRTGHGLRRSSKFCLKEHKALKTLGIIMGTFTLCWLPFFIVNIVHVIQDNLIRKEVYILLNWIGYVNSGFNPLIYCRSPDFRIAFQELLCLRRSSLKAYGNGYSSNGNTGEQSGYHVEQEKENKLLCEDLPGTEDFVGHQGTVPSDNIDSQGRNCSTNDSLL
Gonadotropin-releasing hormone receptor (Homo sapiens), sequence (P30968 whole entry, looked up): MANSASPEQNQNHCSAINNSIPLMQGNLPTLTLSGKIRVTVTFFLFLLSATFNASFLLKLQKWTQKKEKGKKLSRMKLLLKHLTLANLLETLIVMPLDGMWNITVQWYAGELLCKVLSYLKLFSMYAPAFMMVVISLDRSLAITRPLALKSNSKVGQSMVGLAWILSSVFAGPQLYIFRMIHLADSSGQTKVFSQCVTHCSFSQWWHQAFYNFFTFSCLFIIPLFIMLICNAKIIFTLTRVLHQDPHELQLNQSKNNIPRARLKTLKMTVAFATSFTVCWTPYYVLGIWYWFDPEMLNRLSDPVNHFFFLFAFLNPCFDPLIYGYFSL
5-hydroxytryptamine receptor 2A (Homo sapiens), sequence (P28223 whole entry, looked up): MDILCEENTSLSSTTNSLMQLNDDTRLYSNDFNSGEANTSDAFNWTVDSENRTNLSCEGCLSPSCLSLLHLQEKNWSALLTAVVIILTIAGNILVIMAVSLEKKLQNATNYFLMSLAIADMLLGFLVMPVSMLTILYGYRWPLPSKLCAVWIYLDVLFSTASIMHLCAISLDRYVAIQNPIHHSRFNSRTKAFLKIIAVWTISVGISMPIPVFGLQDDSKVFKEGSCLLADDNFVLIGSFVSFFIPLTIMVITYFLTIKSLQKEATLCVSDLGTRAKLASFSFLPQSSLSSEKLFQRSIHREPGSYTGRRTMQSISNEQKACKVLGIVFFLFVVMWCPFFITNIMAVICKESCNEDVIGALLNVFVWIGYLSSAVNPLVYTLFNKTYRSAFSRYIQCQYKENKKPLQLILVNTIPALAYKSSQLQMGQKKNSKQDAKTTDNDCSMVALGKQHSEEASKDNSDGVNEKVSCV
D(2) dopamine receptor (Homo sapiens), sequence (P14416 whole entry, looked up): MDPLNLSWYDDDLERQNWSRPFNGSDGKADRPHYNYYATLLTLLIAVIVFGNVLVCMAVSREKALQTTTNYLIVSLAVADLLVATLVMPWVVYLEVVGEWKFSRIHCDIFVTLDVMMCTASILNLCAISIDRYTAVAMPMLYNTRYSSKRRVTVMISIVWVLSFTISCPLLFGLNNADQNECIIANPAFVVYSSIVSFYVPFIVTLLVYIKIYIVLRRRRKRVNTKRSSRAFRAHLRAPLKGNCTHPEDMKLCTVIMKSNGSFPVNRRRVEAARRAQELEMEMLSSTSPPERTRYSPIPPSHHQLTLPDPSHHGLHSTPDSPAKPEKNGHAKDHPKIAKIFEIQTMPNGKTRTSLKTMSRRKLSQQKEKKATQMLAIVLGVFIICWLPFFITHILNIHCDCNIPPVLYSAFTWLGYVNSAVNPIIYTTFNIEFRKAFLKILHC

CC(C)OC(=O)CCCCC(=O)OC(C)C
not listed: [19] | [20]
inactive: all other assays above

C1CCC2OC2C1 (stereo not drawn)
not listed: [16]
inactive: all other assays above

O=c1[nH]cnc2c1ncn2[C@@H]1O[C@H](CO)[C@@H](O)[C@H]1O
not listed: [17] | [19]
inactive: all other assays above

c1ccc2nccnc2c1
not listed: [19]
inactive: all other assays above

C=CCOCC(CO)(COCC=C)COCC=C
not listed: [19]
inactive: all other assays above
